# Test results published in PubChem BioAssay (EPA / NIEHS).
# Inconclusive results are not listed. Where a structure was tested more than once in an assay, its records may differ in their call. Active and inactive are the calls of the source. The calls were made as follows, unless noted: active = hit-call score of the fitted dose curve at least 0.9, where 1 is the maximum; inconclusive = response in the unintended direction; inactive = score below 0.9.
# Columns and labels:
# [1] = ATG_TCF_b_cat_CIS: Attagene CIS-FACTORIAL HepG2 Assay for human T-Cell-Factor with beta-catenin (TCF/b-cat) (AID 2282965; active = hit-call score of the fitted dose curve at least 0.9, where 1 is the maximum; inactive = score below 0.9); details: HepG2 TCF/beta-catenin cis-reporter transcription, actives raise or lower the signal
# In short: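 HepG2, transient MRTU transfection, cis-element-driven reporters (endogenous TFs). 24 h compound exposure. Readout: reporter mRNA by RT-PCR + 6-FAM primer extension, HpaI digest, capillary electrophoresis. Gain/loss fit vs DMSO baseline.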
# [2] = ATG_TAL_CIS: Attagene CIS-FACTORIAL HepG2 Assay for human TAL Basal Promoter (AID 2282966; active = hit-call score of the fitted dose curve at least 0.9, where 1 is the maximum; inactive = score below 0.9;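 also: background control endpoint measuring basal TAL promoter reporter mRNA not a specific factor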); details: HepG2 Attagene cis-factorial TAL promoter reporter; actives raise or lower the signal
# In short: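 RT-PCR plus capillary electrophoresis quantifies reporter mRNA induction in transiently transfected HepG2 cells after 24 h chemical treatment. DMSO serves as negative control and baseline for bidirectional fitting.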
# [3] = ATG_TGFb_CIS: Attagene CIS-FACTORIAL HepG2 Assay for human Transforming Growth Factor (TGF) (AID 2282967; active = hit-call score of the fitted dose curve at least 0.9, where 1 is the maximum; inactive = score below 0.9); details: HepG2 Attagene CIS TGFb reporter, mRNA transcription; actives raise or lower the signal
# In short: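 HepG2 cells transiently transfected with cis-promoter-driven multiplexed reporter units; 24 h compound exposure. Reporter mRNA measured by RT-PCR, 6-FAM labeling, HpaI digestion and capillary electrophoresis; bidirectional fit versus DMSO baseline.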
# [4] = ATG_VDRE_CIS: Attagene CIS-FACTORIAL HepG2 Assay for human Vitamin D Receptor Element (VDRE) (AID 2282968; active = hit-call score of the fitted dose curve at least 0.9, where 1 is the maximum; inactive = score below 0.9); details: HepG2 VDRE cis-reporter transcription, actives raise or lower the signal
# In short: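 Cell-based multiplexed reporter format in human liver HepG2 cells, 24 h post-dose. Fluorescence from capillary electrophoresis of reporter cDNA gives the signal, with DMSO as negative control and baseline.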
# [5] = molecular target: Estrogen receptor (Homo sapiens) (UniProt P03372); assay: ATG_ERa_TRANS: Attagene TRANS-FACTORIAL HepG2 Assay for human Estrogen Receptor alpha (ERa) (AID 2282970); details: HepG2 Attagene TRANS ERa GAL4 reporter, mRNA
# Estrogen receptor (Homo sapiens), sequence (P03372 whole entry, looked up, the tested form may be a part): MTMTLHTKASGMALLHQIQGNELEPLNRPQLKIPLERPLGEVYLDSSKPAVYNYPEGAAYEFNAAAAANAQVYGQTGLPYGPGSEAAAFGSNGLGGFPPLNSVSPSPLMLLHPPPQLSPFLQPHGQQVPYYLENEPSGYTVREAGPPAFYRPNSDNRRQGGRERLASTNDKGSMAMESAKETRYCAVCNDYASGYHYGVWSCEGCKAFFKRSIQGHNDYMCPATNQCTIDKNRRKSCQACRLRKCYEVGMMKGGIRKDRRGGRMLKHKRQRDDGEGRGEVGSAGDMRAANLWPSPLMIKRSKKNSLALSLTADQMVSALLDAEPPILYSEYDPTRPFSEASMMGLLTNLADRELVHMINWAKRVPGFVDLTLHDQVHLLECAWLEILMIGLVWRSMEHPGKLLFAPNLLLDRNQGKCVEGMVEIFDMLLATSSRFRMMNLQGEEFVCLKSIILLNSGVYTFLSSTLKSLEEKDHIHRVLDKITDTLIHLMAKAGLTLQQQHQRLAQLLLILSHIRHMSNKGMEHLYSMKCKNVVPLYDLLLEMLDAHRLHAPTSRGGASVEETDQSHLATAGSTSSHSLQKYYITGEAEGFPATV
# In short: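 Cells: HepG2, transiently transfected. Construct: GAL4-UAS reporter units regulated by exogenous NR-Gal4 chimeras. Time: 24 h. Detection: reporter mRNA by RT-PCR, capillary electrophoresis, fluorescence. Baseline: DMSO, upward fitting.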
# [6] = molecular target: Steroid hormone receptor ERR1 (Homo sapiens) (UniProt P11474); assay: ATG_ERRa_TRANS: Attagene TRANS-FACTORIAL HepG2 Assay for human Estrogen-Related Receptor alpha (ERRa) (AID 2282971); details: HepG2 Attagene TRANS reporter, ERRa transactivation
# Steroid hormone receptor ERR1 (Homo sapiens), sequence (P11474 whole entry, looked up, the tested form may be a part): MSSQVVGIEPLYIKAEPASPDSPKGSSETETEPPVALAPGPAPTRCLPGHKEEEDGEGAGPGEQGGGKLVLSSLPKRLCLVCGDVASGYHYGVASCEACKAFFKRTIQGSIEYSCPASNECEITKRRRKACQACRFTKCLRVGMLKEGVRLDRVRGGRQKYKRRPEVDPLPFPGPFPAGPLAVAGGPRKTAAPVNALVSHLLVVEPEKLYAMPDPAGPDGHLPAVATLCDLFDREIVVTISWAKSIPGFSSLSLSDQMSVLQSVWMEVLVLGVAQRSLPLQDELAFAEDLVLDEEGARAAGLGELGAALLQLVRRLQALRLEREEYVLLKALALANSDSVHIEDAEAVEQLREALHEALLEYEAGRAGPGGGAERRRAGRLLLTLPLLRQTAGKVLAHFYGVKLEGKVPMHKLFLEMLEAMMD
# In short: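 Reporter transcripts from ERRa-Gal4 chimera activity measured in transiently transfected human HepG2 cells 24 hours after dosing, using RT-PCR with 6-FAM primer extension, HpaI digestion and capillary electrophoresis; DMSO is baseline.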
# [7] = molecular target: X-box-binding protein 1 (Homo sapiens) (UniProt P17861); assay: ATG_Xbp1_CIS: Attagene CIS-FACTORIAL HepG2 Assay for human X-box Binding Protein 1 (XBP1) (AID 2282972; active = hit-call score of the fitted dose curve at least 0.9, where 1 is the maximum; inactive = score below 0.9); details: HepG2 XBP1 cis-element reporter, Attagene multiplex; actives raise or lower the signal
# X-box-binding protein 1 (Homo sapiens), sequence (P17861 whole entry, looked up, the tested form may be a part): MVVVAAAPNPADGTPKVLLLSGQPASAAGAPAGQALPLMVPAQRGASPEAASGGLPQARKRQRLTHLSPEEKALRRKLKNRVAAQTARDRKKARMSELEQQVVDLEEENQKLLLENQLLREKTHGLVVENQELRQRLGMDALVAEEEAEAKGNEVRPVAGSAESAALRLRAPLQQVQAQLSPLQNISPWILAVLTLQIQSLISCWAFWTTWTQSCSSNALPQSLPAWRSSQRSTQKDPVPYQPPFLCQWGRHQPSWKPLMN
# In short: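 Fluorescence-labelled cDNA fragments from reporter transcripts, separated by capillary electrophoresis, give the signal. Source: HepG2 cells transfected with promoter-driven reporter units, harvested 24 h post-dose. DMSO served as reference for bidirectional curve fitting.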
# [8] = ATG_M_19_TRANS: Attagene TRANS-FACTORIAL HepG2 Assay for M19 Transcription Factor (Internal Marker) (AID 2282974); details: HepG2 Attagene TRANS-FACTORIAL M19 internal marker reporter
# In short: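 After transfection of HepG2 with GAL4-UAS-driven reporter constructs, cells are dosed for 24 h. Total RNA is reverse-transcribed, reporter sequences PCR-amplified and labelled, then HpaI-digested and sized by capillary electrophoresis.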
# [9] = ATG_GAL4_TRANS: Attagene TRANS-FACTORIAL HepG2 Assay for GAL4 (Internal Marker) (AID 2282976); details: HepG2 Attagene TRANS GAL4 internal marker reporter
# In short: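 In transfected human HepG2 liver cells dosed 24 h, GAL4 reporter mRNA serves as a baseline marker. Detection by RT-PCR with fluorescent capillary electrophoresis, activity fitted upward relative to DMSO.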
# [10] = molecular target: Glucocorticoid receptor (Homo sapiens) (UniProt P04150); assay: ATG_GR_TRANS: Attagene TRANS-FACTORIAL HepG2 Assay for human Glucocorticoid Receptor (GR) (AID 2282978); details: HepG2 Attagene TRANS GR reporter, mRNA transcription;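 also: activators score as hits since higher reporter transcript over DMSO is fitted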
# Glucocorticoid receptor (Homo sapiens), sequence (P04150 whole entry, looked up): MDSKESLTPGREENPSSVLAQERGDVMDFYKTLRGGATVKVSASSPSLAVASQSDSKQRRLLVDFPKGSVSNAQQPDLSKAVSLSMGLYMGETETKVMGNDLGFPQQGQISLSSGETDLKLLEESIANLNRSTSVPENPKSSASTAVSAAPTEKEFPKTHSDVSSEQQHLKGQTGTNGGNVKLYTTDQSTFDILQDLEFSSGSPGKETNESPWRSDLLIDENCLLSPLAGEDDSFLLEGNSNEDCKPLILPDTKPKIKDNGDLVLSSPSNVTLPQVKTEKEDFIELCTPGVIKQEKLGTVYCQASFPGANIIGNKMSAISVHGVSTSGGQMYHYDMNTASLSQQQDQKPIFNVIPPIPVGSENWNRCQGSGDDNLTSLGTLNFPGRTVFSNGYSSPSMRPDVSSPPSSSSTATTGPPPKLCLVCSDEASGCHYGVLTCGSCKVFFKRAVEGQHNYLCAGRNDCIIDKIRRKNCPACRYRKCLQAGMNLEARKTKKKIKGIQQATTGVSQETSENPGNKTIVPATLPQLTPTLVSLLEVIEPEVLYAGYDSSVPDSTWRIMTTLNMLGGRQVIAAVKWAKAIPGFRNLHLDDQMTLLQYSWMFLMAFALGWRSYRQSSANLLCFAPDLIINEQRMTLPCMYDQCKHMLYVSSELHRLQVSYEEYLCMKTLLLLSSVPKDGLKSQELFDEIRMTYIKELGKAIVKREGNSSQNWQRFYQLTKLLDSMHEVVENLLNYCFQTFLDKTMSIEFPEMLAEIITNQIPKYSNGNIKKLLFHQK
# In short: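 Multiplexed TRANS reporter system, HepG2; 24 h exposure; RNA → oligo(dT) RT → reporter-specific PCR → 6-FAM primer extension → HpaI cut → CE fluorescence. Gain-of-signal vs DMSO.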
# [11] = molecular target: Bile acid receptor (Homo sapiens) (UniProt Q96RI1); assay: ATG_FXR_TRANS: Attagene TRANS-FACTORIAL HepG2 Assay for Farnesoid X Receptor (FXR) (AID 2282979); details: HepG2 Attagene TRANS FXR-GAL4 reporter transcription;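 also: hits raise reporter mRNA above DMSO so AC50 marks FXR activation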
# In short: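 Reporter transcripts from transfected HepG2 cells were measured 24 h after dosing, using RT-PCR with capillary electrophoresis of 6-FAM-labelled fragments. The read-out reflects activity of exogenous FXR-Gal4 chimera on GAL4-UAS units, with induction relative to DMSO.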
# [12] = molecular target: Oxysterols receptor LXR-alpha (Homo sapiens) (UniProt Q13133); assay: ATG_LXRa_TRANS: Attagene TRANS-FACTORIAL HepG2 Assay for human Liver X Receptor alpha (LXRa) (AID 2282980); details: HepG2 Attagene TRANS reporter, LXRa transactivation
# Oxysterols receptor LXR-alpha (Homo sapiens), sequence (Q13133 whole entry, looked up, the tested form may be a part): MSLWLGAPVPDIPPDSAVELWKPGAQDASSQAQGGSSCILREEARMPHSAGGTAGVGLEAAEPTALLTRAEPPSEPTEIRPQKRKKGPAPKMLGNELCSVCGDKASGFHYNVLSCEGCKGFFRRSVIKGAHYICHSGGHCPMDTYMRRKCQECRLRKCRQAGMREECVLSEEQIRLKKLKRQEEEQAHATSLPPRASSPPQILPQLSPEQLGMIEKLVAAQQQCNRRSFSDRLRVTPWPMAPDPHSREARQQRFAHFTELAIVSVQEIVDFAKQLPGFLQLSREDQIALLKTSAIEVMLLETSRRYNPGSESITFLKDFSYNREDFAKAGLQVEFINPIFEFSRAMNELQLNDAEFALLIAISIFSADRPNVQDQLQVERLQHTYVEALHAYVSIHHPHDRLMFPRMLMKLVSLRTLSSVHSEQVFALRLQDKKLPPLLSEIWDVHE
# In short: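 Chemical-induced reporter mRNA measured by RT-PCR with fluorescent labelling and capillary electrophoresis after 24 h dosing of transiently transfected HepG2 cells expressing exogenous NR-Gal4 chimeras; increases scored against DMSO baseline.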
# [13] = molecular target: Oxysterols receptor LXR-beta (Homo sapiens) (UniProt P55055); assay: ATG_LXRb_TRANS: Attagene TRANS-FACTORIAL HepG2 Assay for human Liver X Receptor beta (LXRb) (AID 2282981); details: HepG2 Attagene TRANS GAL4-LXRb reporter, mRNA
# Oxysterols receptor LXR-beta (Homo sapiens), sequence (P55055 whole entry, looked up, the tested form may be a part): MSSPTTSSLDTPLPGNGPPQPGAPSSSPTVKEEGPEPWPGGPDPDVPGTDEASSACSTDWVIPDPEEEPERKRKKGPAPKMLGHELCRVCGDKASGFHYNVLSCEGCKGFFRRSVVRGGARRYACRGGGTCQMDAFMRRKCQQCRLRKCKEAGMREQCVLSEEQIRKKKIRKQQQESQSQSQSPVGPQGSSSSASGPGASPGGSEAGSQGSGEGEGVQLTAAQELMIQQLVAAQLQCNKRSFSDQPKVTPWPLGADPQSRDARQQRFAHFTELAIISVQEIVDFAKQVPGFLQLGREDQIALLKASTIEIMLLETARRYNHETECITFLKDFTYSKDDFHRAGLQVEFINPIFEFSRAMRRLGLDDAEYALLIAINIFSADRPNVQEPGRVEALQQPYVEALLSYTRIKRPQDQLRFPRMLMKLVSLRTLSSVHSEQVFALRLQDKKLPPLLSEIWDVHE
# In short: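 Gain-of-signal mRNA reporter endpoint, DMSO as negative control. Transiently transfected HepG2 cells carrying the NR-Gal4 chimera and GAL4-UAS reporter units were treated 24 h; transcripts quantified by RT-PCR and capillary electrophoresis fluorescence.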
# [14] = ATG_M_06_TRANS: Attagene TRANS-FACTORIAL HepG2 Assay for M06 Transcription Factor (Internal Marker) (AID 2282983); details: HepG2 Attagene TRANS M06 internal marker reporter
# In short: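 Cells: HepG2, transient multi-reporter transfection. Exposure: 24 h. Detection: RT-PCR, 6-FAM labelling, HpaI digestion (2 h, 37 °C), capillary electrophoresis. Baseline: DMSO.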
# [15] = ATG_M_32_TRANS: Attagene TRANS-FACTORIAL HepG2 Assay for M32 Transcription Factor (Internal Marker) (AID 2282984); details: HepG2 Attagene TRANS M32 internal marker reporter;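 also: transcript level of a background control reporter unit measured by RT-PCR and capillary electrophoresis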
# In short: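 Capillary electrophoresis of 6-FAM-labelled reporter fragments gives the signal; data fitted for gain over DMSO negative control. Source: HepG2 cells bearing transient multiple reporter transcription units, 24 h exposure.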
# [16] = molecular target: Transcriptional activator Myb (Homo sapiens) (UniProt P10242); assay: ATG_Myb_CIS: Attagene CIS-FACTORIAL HepG2 Assay for human Myeloblastosis (Myb) Proto-Oncogene Transcription Factor (AID 2282986; active = hit-call score of the fitted dose curve at least 0.9, where 1 is the maximum; inactive = score below 0.9); details: HepG2 Attagene CIS-FACTORIAL Myb reporter transcription; actives raise or lower the signal
# Transcriptional activator Myb (Homo sapiens), sequence (P10242 whole entry, looked up): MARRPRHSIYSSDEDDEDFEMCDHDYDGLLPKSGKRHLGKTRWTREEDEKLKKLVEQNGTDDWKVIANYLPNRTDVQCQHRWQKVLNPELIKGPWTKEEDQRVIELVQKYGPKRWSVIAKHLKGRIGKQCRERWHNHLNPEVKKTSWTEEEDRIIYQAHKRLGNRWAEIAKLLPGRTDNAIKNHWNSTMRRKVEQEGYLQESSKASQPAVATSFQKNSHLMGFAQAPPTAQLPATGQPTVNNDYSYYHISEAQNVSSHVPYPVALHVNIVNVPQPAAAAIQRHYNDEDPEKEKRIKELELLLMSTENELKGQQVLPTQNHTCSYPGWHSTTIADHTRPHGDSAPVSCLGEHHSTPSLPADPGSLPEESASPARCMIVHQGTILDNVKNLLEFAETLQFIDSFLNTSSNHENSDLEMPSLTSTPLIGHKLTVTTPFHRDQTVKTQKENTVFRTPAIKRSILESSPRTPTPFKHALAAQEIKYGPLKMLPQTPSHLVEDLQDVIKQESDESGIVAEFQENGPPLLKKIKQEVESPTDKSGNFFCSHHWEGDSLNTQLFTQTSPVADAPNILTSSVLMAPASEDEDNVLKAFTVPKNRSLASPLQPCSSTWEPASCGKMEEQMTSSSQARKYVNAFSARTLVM
# In short: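 Endogenous transcription factor activity at a Myb-responsive cis element is reported in human liver HepG2 cells after 24 h chemical treatment. Reporter mRNA is detected by RT-PCR and capillary electrophoresis fluorescence, with DMSO as baseline.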
# [17] = molecular target: Nuclear receptor subfamily 1 group I member 3 (Homo sapiens) (UniProt Q14994); assay: ATG_CAR_TRANS: Attagene TRANS-FACTORIAL HepG2 Assay for human Constitutive Androstane Receptor (CAR) (AID 2282969); details: HepG2 Attagene TRANS-FACTORIAL CAR reporter;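 also: activators raise reporter mRNA above DMSO so AC50 marks induction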
# Nuclear receptor subfamily 1 group I member 3 (Homo sapiens), sequence (Q14994 whole entry, looked up, the tested form may be a part): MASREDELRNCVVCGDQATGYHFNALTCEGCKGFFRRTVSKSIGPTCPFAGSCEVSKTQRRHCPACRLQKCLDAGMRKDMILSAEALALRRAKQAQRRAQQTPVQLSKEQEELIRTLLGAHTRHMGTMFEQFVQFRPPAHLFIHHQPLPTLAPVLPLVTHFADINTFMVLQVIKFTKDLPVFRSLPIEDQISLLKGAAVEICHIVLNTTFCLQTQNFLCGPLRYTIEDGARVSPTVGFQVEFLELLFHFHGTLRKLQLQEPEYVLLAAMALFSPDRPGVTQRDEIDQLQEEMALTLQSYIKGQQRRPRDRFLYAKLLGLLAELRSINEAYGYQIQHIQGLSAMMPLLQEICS
# In short: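 HepG2 cells transiently transfected with GAL4-UAS reporter units; TRANS format reads activity of exogenous chimeric NR-Gal4 protein. After 24 h dosing, reporter mRNA quantified by RT-PCR, 6-FAM labelling and capillary electrophoresis; gain of signal fitted against DMSO.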
# [18] = molecular target: Estrogen-related receptor gamma (Homo sapiens) (UniProt P62508); assay: ATG_ERRg_TRANS: Attagene TRANS-FACTORIAL HepG2 Assay for human Estrogen-Related Receptor gamma (ERRg) (AID 2282977); details: HepG2 Attagene TRANS reporter, ERRg transactivation;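 also: hits increase reporter signal over DMSO so potencies reflect activators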
# Estrogen-related receptor gamma (Homo sapiens), sequence (P62508 whole entry, looked up, the tested form may be a part): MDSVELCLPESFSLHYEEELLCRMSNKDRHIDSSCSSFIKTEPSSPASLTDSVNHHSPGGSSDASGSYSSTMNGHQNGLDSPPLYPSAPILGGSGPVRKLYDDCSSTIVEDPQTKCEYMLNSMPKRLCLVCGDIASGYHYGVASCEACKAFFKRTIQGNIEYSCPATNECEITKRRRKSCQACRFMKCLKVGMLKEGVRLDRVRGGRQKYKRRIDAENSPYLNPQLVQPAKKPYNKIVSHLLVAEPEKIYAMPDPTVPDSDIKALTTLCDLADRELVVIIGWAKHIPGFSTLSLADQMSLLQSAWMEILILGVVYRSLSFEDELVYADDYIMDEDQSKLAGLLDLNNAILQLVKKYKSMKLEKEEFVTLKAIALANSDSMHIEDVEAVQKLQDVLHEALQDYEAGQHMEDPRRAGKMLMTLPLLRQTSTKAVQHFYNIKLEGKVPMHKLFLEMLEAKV
# In short: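 HepG2 cells transiently transfected with multiplexed GAL4-UAS reporter units and chimeric NR-Gal4 constructs were exposed to test chemicals for 24 h. Reporter mRNA was measured by RT-PCR, 6-FAM primer extension, HpaI digestion and capillary electrophoresis; gain-of-signal versus DMSO.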
# [19] = molecular target: Hepatocyte nuclear factor 4-alpha (Homo sapiens) (UniProt P41235); assay: ATG_HNF4a_TRANS: Attagene TRANS-FACTORIAL HepG2 Assay for human Hepatocyte Nuclear Factor 4 alpha (HNF4a) (AID 2282982); details: HepG2 HNF4a transactivation reporter, mRNA readout
# Hepatocyte nuclear factor 4-alpha (Homo sapiens), sequence (P41235 whole entry, looked up, the tested form may be a part): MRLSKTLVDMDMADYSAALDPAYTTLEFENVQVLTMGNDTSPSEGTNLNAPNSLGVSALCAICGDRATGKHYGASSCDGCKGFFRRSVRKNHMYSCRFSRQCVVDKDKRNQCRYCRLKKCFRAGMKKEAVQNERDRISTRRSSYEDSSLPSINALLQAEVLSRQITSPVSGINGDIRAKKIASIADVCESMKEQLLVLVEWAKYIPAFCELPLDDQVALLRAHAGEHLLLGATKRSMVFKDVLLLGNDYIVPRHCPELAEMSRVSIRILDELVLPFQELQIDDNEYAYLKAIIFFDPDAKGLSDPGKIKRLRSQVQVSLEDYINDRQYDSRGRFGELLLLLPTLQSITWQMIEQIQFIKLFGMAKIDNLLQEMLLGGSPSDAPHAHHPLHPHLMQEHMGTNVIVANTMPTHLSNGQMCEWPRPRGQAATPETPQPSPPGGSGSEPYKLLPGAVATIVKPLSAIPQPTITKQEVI
# In short: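 Gain-of-signal mRNA induction, relative to DMSO vehicle, was read after 24 h compound treatment of HepG2 cells bearing transfected GAL4-UAS reporters. Detection used RT-PCR, 6-FAM primer extension and capillary electrophoresis.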
# [20] = molecular target: Nuclear receptor subfamily 4 group A member 2 (Homo sapiens) (UniProt P43354); assay: ATG_NURR1_TRANS: Attagene TRANS-FACTORIAL HepG2 Assay for human Nuclear Receptor Related Protein 1 (NURR1) (AID 2282985); details: HepG2 Attagene TRANS reporter, mRNA readout
# In short: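 HepG2 / transient MRTU transfection / 24 h compound exposure / RT-PCR + CE fluorescence of reporter mRNA / gain-of-signal vs DMSO.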
compound,measurement,setting,value
O=C(CC(=O)C(F)(F)C(F)(F)F)C(F)(F)F,AC50,[1],150 µM (active)
same,outcome,[1],inactive
same,outcome,[2],inactive
same,outcome,[3],inactive
same,outcome,[4],inactive
same,outcome,[5],inactive
same,outcome,[6],inactive
same,outcome,[7],inactive
same,outcome,[8],inactive
same,outcome,[9],inactive
same,outcome,[10],inactive
same,outcome,[11],inactive
same,outcome,[12],inactive
same,outcome,[13],inactive
same,outcome,[14],inactive
same,outcome,[15],inactive
same,outcome,[16],inactive
C#C[C@]1(O)CC[C@H]2[C@@H]3CCc4cc(OC)ccc4[C@H]3CC[C@@]21C,outcome,[1],inactive
same,outcome,[2],inactive
same,AC50,[3],139 µM (active)
same,AC50,[4],0.921 µM (active)
same,outcome,[17],inactive
same,AC50,[5],0.00914 µM (active)
same,outcome,[6],inactive
same,outcome,[7],inactive
same,outcome,[9],inactive
same,outcome,[18],inactive
same,outcome,[10],inactive
same,outcome,[11],inactive
same,outcome,[12],inactive
same,outcome,[13],inactive
same,outcome,[19],inactive
same,outcome,[14],inactive
same,outcome,[15],inactive
same,outcome,[16],inactive
Oc1ccc(Nc2ccccc2)cc1,outcome,[1],inactive
same,outcome,[2],inactive
same,outcome,[3],inactive
same,AC50,[4],56.3 µM (active)
same,outcome,[17],inactive
same,AC50,[5],5.96 µM (active)
same,outcome,[6],inactive
same,outcome,[7],inactive
same,outcome,[9],inactive
same,outcome,[18],inactive
same,outcome,[11],inactive
same,outcome,[13],inactive
same,outcome,[19],inactive
same,outcome,[14],inactive
CCCCCCCCCCCCCCCC[N+](C)(C)Cc1ccccc1,outcome,[1],inactive
same,outcome,[2],inactive
same,outcome,[3],inactive
same,outcome,[4],inactive
same,outcome,[17],inactive
same,outcome,[5],inactive
same,outcome,[6],inactive
same,outcome,[7],inactive
same,AC50,[18],45.2 µM (active)
same,outcome,[10],inactive
same,outcome,[11],inactive
same,outcome,[12],inactive
same,outcome,[13],inactive
same,AC50,[19],24.8 µM (active)
same,outcome,[20],inactive
C(=C(c1ccccc1)c1ccccc1)c1ccccc1,outcome,[1],inactive
same,outcome,[2],inactive
same,AC50,[3],100 µM (active)
same,outcome,[4],inactive
same,outcome,[17],inactive
same,AC50,[5],0.0329 µM (active)
same,outcome,[7],inactive
same,outcome,[8],inactive
same,outcome,[9],inactive
same,outcome,[10],inactive
same,outcome,[11],inactive
same,outcome,[13],inactive
same,outcome,[19],inactive
same,outcome,[14],inactive
C=CC/C=C/C/C=C/C/C=C/C,outcome,[1],inactive
same,outcome,[2],inactive
same,outcome,[3],inactive
same,outcome,[4],inactive
same,outcome,[17],inactive
same,outcome,[5],inactive
same,outcome,[6],inactive
same,outcome,[7],inactive
same,outcome,[10],inactive
same,outcome,[14],inactive
same,outcome,[15],inactive
same,outcome,[20],inactive
O[Si](c1ccccc1)(c1ccccc1)c1ccccc1,outcome,[1],inactive
same,outcome,[2],inactive
same,outcome,[3],inactive
same,outcome,[4],inactive
same,outcome,[17],inactive
same,AC50,[5],4.11 µM (active)
same,outcome,[6],inactive
same,outcome,[7],inactive
same,outcome,[10],inactive
same,AC50,[11],85.2 µM (active)
same,outcome,[14],inactive
same,outcome,[15],inactive
O=C(O)C(F)(F)C(F)(F)C(F)F,outcome,[1],inactive
same,outcome,[2],inactive
same,outcome,[3],inactive
same,outcome,[4],inactive
same,outcome,[17],inactive
same,outcome,[5],inactive
same,outcome,[7],inactive
same,outcome,[8],inactive
same,outcome,[9],inactive
same,outcome,[18],inactive
same,outcome,[10],inactive
same,outcome,[11],inactive
same,outcome,[12],inactive
same,outcome,[13],inactive
same,outcome,[19],inactive
same,outcome,[14],inactive
same,outcome,[15],inactive
